Most compounds without a hit are left out; they make up all but 21% or so of the library.
IL1B secr inh = blocks inflammasome-driven IL-1 beta release. hit rate 4.7% among 360,000. activity change, % at 57.5 µM. THP-1 LPS/ATP IL-1B secretion, AlphaLISA, 16 h; active compounds read low; in the data active means activity change below about -50%; inconclusive means mostly about -30% to -49%
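THP-1 cells pretreated 1 hr with compounds (up to 57.5 uM final), then stimulated with LPS (250 ng/mL final) plus ATP (1.25 mM final); secreted IL-1B measured by AlphaLISA after 16 hr, decreased signal indicating inhibition.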
ELG1 repair inh = ELG1-dependent DNA repair inhibition; hit rate 2.3% among 330,000; AID 504467; HEK293T ELG1-luciferase reporter, luminescence, 16 h; DNA damage induced by 5-fluorouridine; Potency, µM (doses to about 46.1 µM), for inactives: at the top dose activity change, negative = inhibition, hits mostly inhibitors; further: potency means the concentration at half of the fitted maximal effect; nearly all actives have a fitted effect of over 55% in size
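Reporter activity after DNA damage by 5-fluorouridine is monitored. Compound-treated cells incubate 16 hr at 37 °C, then ONE-Glo is added for 30 min before luminescence reading.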
Gal4-VP16 FLuc = Gal4-VP16 reporter inhibition counter-screen; Drosophila S2 Gal4-VP16 UAS-luciferase, luminescence, 20 h; Potency, µM (doses to about 53.6 µM), for inactives: at the highest dose activity, negative = inhibition, hits mostly inhibitors; hit rate 3.5% among 310,000; AID 2546;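 further: Gal4-VP16 expression switched on by copper sulfate through the metallothionein promoter; potency means the concentration at half of the fitted maximal effect; nearly all actives have a fitted effect of over 50% in size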
TDP1 cell noCPT = qHTS for Inhibitors of human tyrosyl-DNA phosphodiesterase 1 (TDP1): qHTS in cells in absence of CPT | hit rate 15% among 420,000 | Potency, µM (titrated, usually from 46.2 µM), inactives show at the top dose activity change, negative = growth inhibition, actives largely listed as inhibitors | DT40 Tdp1-/- hTDP1 cells, no CPT, ATP luminescence, 48 h; further: potency means the concentration at half of the fitted maximal effect; nearly all actives have a fitted effect of over 55% in size
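Seeded 400 DT40-hTDP1 cells/well (vehicle DMSO, no 20 nM CPT); pinned compounds; ≥48 hr at 37 °C; CellTiter-Glo luminescence as viability measure.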
RORgamma inh = inhibitors of mouse ROR gamma transcriptional activity | P51450 | Potency, µM (titrated, usually from 53.6 µM), without a hit: at the top dose activity change, negative = inhibition, actives largely listed as inhibitors | AID 2551 | Drosophila S2 Gal4-RORgamma UAS-luciferase reporter, 20 h | hit rate 5.4% among 310,000; further: potency means the concentration at half of the fitted maximal effect; nearly all actives have a fitted effect of over 60% in size
Target sequence (P51450 whole entry, looked up, the tested form may be a part): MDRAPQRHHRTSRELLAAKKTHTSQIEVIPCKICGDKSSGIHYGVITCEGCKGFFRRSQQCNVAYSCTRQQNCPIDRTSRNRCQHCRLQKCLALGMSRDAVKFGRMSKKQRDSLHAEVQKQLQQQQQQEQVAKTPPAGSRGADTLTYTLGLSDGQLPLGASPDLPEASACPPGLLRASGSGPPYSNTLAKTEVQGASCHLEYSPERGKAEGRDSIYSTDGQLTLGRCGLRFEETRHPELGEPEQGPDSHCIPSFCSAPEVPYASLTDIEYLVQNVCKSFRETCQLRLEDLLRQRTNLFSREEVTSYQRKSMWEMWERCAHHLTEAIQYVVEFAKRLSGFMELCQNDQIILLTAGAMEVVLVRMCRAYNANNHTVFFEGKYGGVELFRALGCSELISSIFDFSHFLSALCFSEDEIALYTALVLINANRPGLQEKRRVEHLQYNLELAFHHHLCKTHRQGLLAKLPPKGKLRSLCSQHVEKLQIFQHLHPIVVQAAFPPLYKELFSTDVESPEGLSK
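Stably transfected Drosophila Schneider cells are the test system, with ROR gamma fused to Gal4 and luciferase under UAS control; luminescence is read after 20 hr of 700 uM copper sulfate induction at ambient temperature.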
DT40 TDP1 CPT = growth inhibition of DT40 Tdp1-/-;hTDP1 cells with camptothecin (screen for TDP1 inhibitors). chicken DT40 Tdp1-/-;hTDP1 cells + 20 nM CPT, ATP luminescence, 48 h. Potency, µM (titrated, usually from 46.2 µM), inactives show at the top dose activity change, negative = growth inhibition, most hits filed as inhibitors. hit rate 12% among 420,000. AID 686979; further: potency means the concentration at half of the fitted maximal effect; nearly all actives have a fitted effect of over 55% in size
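Chicken DT40 Tdp1-/- cells stably complemented with human TDP1 were seeded at 400 cells/well in medium containing 20 nM camptothecin, exposed to pin-transferred compounds, and grown at 37 °C for at least 48 hr. Viability was read as ATP luminescence.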
* = called active by the depositor; [ ] = remark or other dose. Unless noted, the call rests on the fitted dose curve; in most records, active means well fitted curve in the direction sought with a large enough effect; inconclusive means small, poorly fitted or top-dose-only effect, or another doubt; inactive means no such curve, though single readings can be large; an effect the other way counts as inactive or inconclusive. On the % scale 0 is the no-effect control and ±100 the full control effect.

Results for COc1ccc(N(CC(=O)Nc2ccccc2C(=O)N2CCCC2)S(=O)(=O)c2ccccc2)cc1 ?
IL1B secr inh: -0.1; ELG1 repair inh: -11.3%; Gal4-VP16 FLuc: -2.0%; TDP1 cell noCPT: 16.4µM*; RORgamma inh: 2.1%; DT40 TDP1 CPT: 20.6µM*

Results for Cc1cccc(N2CCN(c3nnnn3-c3ccccc3)CC2C)c1 (stereo unspecified) ?
IL1B secr inh: -13.9; ELG1 repair inh: inconclusive; Gal4-VP16 FLuc: 8.3%; TDP1 cell noCPT: inconclusive; RORgamma inh: -14.0%; DT40 TDP1 CPT: inconclusive

What do the screens show for `O=C(c1ccc(N2CCCCC2)c([N+](=O)[O-])c1)N1CCOCC1`?
IL1B secr inh: -9.1; ELG1 repair inh: -3.4%; Gal4-VP16 FLuc: -4.5%; TDP1 cell noCPT: -12.8%; RORgamma inh: 19.5%; DT40 TDP1 CPT: 2.3%

Results for CC(C)(C)OC(=O)N1CCC(c2c(C(=O)NC3CCCCC3)cnn2-c2ccc(F)cc2F)CC1 ?
TDP1 cell noCPT: inconclusive; DT40 TDP1 CPT: 20.6µM*

What do the screens show for `Cc1c(C(=O)N(C)C2CCOC2)sc2ncnc(NCc3ccc4c(c3)OCO4)c12` (stereo unspecified)?
TDP1 cell noCPT: -26.9%; DT40 TDP1 CPT: -10.4%[9.04 µM]

Results for CC(=O)Nc1ccc(NC(=O)c2cc(=O)c3cc(C)c(C)cc3o2)cc1 ?
IL1B secr inh: 0.0; ELG1 repair inh: -13.6%; Gal4-VP16 FLuc: 6.9%; TDP1 cell noCPT: -27.5%; RORgamma inh: -18.0%; DT40 TDP1 CPT: -19.7%

How did Cc1ccc(S(=O)(=O)c2c(N)n(CCC(C)C)c3nc4ccccc4nc23)cc1 do in these assays?
IL1B secr inh: -62.6*; ELG1 repair inh: inconclusive; Gal4-VP16 FLuc: -24.4%; TDP1 cell noCPT: inconclusive; RORgamma inh: inconclusive; DT40 TDP1 CPT: inconclusive

Results for O=C(Nc1ccccc1N1CCCCC1)c1ccc([N+](=O)[O-])o1 ?
IL1B secr inh: inconclusive; ELG1 repair inh: -4.5%; TDP1 cell noCPT: 16.4µM*; DT40 TDP1 CPT: 20.6µM*

Results for COc1ccc(CCn2c(=N)c(C(=O)NC3CCCC3)cc3c(=O)n4ccccc4nc32)cc1 ?
IL1B secr inh: -82.7*; ELG1 repair inh: -16.5%; Gal4-VP16 FLuc: -13.9%; TDP1 cell noCPT: 3.26µM*; RORgamma inh: 0.3%; DT40 TDP1 CPT: 4.11µM*

What do the screens show for `COc1ccc(CN(C)C(=O)CNC(=O)CNC(=O)c2ccc(Cl)cc2Cl)cc1F`?
IL1B secr inh: -3.6; ELG1 repair inh: 0.5%; Gal4-VP16 FLuc: -0.6%; TDP1 cell noCPT: -8.9%; RORgamma inh: 21.5%; DT40 TDP1 CPT: 3.9%

How did FC(F)(F)c1cc(-c2ccco2)nc(NCc2ccccc2)n1 do in these assays?
IL1B secr inh: 0.7; ELG1 repair inh: 7.4%; Gal4-VP16 FLuc: 8.9%; TDP1 cell noCPT: inconclusive; RORgamma inh: 12.5%; DT40 TDP1 CPT: inconclusive

How did COc1ccc(-n2c(SCC(=O)Nc3nc(C)cs3)nnc2-c2ccoc2C)cc1 do in these assays?
IL1B secr inh: 22.1; ELG1 repair inh: 23.1µM*; Gal4-VP16 FLuc: 0.4%; TDP1 cell noCPT: inconclusive; RORgamma inh: 30.8%; DT40 TDP1 CPT: inconclusive

Results for Cc1cccc(C(=O)NCc2cn3cccc(C)c3n2)c1 ?
TDP1 cell noCPT: 2.1%; DT40 TDP1 CPT: -7.0%

What do the screens show for `Cc1cc(NC(=S)Nc2cccnc2)ccc1Br`?
IL1B secr inh: -3.2; ELG1 repair inh: 11.8%; Gal4-VP16 FLuc: inconclusive; TDP1 cell noCPT: -28.3%; RORgamma inh: 12.6µM*; DT40 TDP1 CPT: inconclusive

Results for CC(=C/C(=O)O)/C=C/c1ccc([N+](=O)[O-])cc1 ?
IL1B secr inh: -2.4; ELG1 repair inh: -0.1%; Gal4-VP16 FLuc: 0.1%; TDP1 cell noCPT: -17.9%; RORgamma inh: 10.6%; DT40 TDP1 CPT: -4.9%

How did CCn1ncc(Cl)c1C(=O)Nc1cc(Cl)ccc1Cl do in these assays?
IL1B secr inh: 0.0; Gal4-VP16 FLuc: 3.9%; TDP1 cell noCPT: -11.5%; RORgamma inh: -20.8%; DT40 TDP1 CPT: inconclusive

Results for COc1ccc(CCNC(=O)c2ccc3c(c2)N(Cc2cc(C)ccc2C)C(=O)c2ccccc2S3=O)cc1OC (stereo unspecified) ?
TDP1 cell noCPT: 5.8µM*; DT40 TDP1 CPT: 9.2µM*

How did CCN(C(=O)COc1cc(=O)n(CC)c2ccccc12)c1cccc(Cl)c1 do in these assays?
IL1B secr inh: -13.0; ELG1 repair inh: -10.4%; Gal4-VP16 FLuc: -1.4%; TDP1 cell noCPT: inconclusive; RORgamma inh: 13.1%; DT40 TDP1 CPT: 14.6µM*

How did Cc1cc2ccccc2n1CCNC(=O)c1ccc(Br)o1 do in these assays?
IL1B secr inh: -25.9; ELG1 repair inh: 0.0%; Gal4-VP16 FLuc: -14.6%; TDP1 cell noCPT: 29.1µM*; RORgamma inh: -35.0%; DT40 TDP1 CPT: -28.5%

Results for O=C(C1CCCCC1)N1CCC(CO)(Cc2ccccc2Cl)CC1 ?
IL1B secr inh: inconclusive; ELG1 repair inh: inconclusive; Gal4-VP16 FLuc: -0.5%; TDP1 cell noCPT: 20.6µM*; RORgamma inh: inconclusive; DT40 TDP1 CPT: inconclusive

What do the screens show for `COc1ccc(C(=O)N/N=C(\Cc2ncc[nH]2)c2ccccc2)cc1`?
IL1B secr inh: 42.3; ELG1 repair inh: 4.6%; Gal4-VP16 FLuc: -12.7%; TDP1 cell noCPT: 2.91µM*; RORgamma inh: inconclusive; DT40 TDP1 CPT: 5.17µM*

What do the screens show for `N#Cc1ccc(N2CCc3ccccc3C2)c([N+](=O)[O-])c1`?
IL1B secr inh: -27.8; ELG1 repair inh: -6.0%; Gal4-VP16 FLuc: -1.6%; TDP1 cell noCPT: 23.1µM*; RORgamma inh: 39.1%; DT40 TDP1 CPT: -13.3%

What do the screens show for `O=C(NCC1CCC2(CCN(Cc3cccc4cccnc34)CC2)O1)c1ccco1` (stereo unspecified)?
TDP1 cell noCPT: -19.0%; DT40 TDP1 CPT: -2.4%

What do the screens show for `CC1CC[C@@]2(OC1)OC1CC3C4CC=C5CC(O)CC[C@@]5(C)C4CC[C@]3(C)C1C2C` (stereo partly specified)?
Gal4-VP16 FLuc: -11.8%; TDP1 cell noCPT: 4.6%; RORgamma inh: 0.8%; DT40 TDP1 CPT: -4.7%

Results for COc1ccc(OC)c(NC(=O)CCc2c(C)nc3c(c(C)nn3C(C)(C)C)c2C)c1 ?
TDP1 cell noCPT: 16.4µM*; DT40 TDP1 CPT: inconclusive

How did Cc1ccc(S(=O)(=O)Oc2ccc(N3C(=O)C4C5CCC(C5)C4C3=O)cc2)cc1 (stereo unspecified) do in these assays?
IL1B secr inh: 27.3; ELG1 repair inh: 8.2µM*; Gal4-VP16 FLuc: inconclusive; TDP1 cell noCPT: 23.1µM*; RORgamma inh: 5.1%; DT40 TDP1 CPT: 4.11µM*
